# Compounds with a hit are over-represented: about 22% of the library has one in this group of screens.
# CYP2C9 inhib – blockers of cytochrome P450 2C9 activity – biochemical, luminescence, ADME assay, primary screen; 20% of 96,000 active; CYP2C9 Supersomes, luciferin-H conversion; P11712; inhibition, % at 5 µM;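 active means blocking of liver enzyme CYP2C9 beyond about 50% at 5 µM, limit read from the data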
# Target sequence (P11712 whole entry, looked up): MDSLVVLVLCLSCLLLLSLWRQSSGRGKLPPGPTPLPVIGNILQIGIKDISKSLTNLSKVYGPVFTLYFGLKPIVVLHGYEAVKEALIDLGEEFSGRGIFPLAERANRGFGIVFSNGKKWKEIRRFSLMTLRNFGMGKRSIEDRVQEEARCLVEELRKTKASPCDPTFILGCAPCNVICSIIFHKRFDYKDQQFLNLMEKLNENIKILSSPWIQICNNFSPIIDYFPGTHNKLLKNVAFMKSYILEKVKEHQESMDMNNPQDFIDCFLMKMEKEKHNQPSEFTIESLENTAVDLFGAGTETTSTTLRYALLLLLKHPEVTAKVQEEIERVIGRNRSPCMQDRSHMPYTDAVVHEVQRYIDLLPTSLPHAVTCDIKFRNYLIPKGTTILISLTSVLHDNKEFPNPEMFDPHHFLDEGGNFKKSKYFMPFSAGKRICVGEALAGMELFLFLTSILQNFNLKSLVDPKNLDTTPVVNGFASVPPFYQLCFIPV
# CYP2C19 inh – blockers of cytochrome P450 2C19 activity – biochemical, luminescence, ADME assay, primary screen; CYP2C19 Supersomes, luciferin-H EGE luminescence, 30 min; inhibition, % at 5 µM; 21% of 96,000 active; AID 778, 2007;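 active means CYP2C19 inhibition above a set limit at 5 µM in the primary screen, cut at about 50% in these data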;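 further: plate controls were negative control wells for no effect and 2.5 mM tranylcypromine positive control for full effect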
# CYP2C19 activ – human CYP2C19 activators, primary screen, biochemical, luminescence; 96,000 tested, under 10 active; activation factor at 5 µM; recombinant CYP2C19, luciferin-H EGE luminescence; stronger effect = higher value; 0 = fully inhibited enzyme, 1 = untreated enzyme; Cytochrome P450 2C19 (Homo sapiens), P33261;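 active means activation factor of at least 2 at 5 µM in the primary screen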;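 further: 0 = wells with 2.5 mM tranylcypromine and 1 = vehicle-only wells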
# Measles CPE – compounds protecting cells from measles virus cytopathic effect, primary screen, measles RdRp inhibitor project, single point, MLSMR library, absorbance; 1.5% of 140,000 active; Measles virus-infected cells, CPE protection; protection (pct of control), % at 4 µM; in the data active means protection mostly above about 24%, no sharp cut-off; inactive means mostly below about 26%
# CYP2C9 activ – human CYP2C9 activators, primary screen, biochemical, luminescence | AID 1024, 2008 | activation factor at 5 µM | 1.4% of 96,000 active | recombinant CYP2C9, luciferin-H conversion; stronger effect = higher value; factor 1 = untreated enzyme, 0 = blocked | Cytochrome P450 2C9 (Homo sapiens), P11712;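 active means activation factor of 2 or more for CYP2C9 at a 5 µM dose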;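 further: 0 = sulfaphenazole-blocked wells and 1 = vehicle-only wells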
# * = called active by the depositor; nt = no result given.
SMILES,CYP2C9 inhib,CYP2C19 inh,CYP2C19 activ,Measles CPE,CYP2C9 activ
Nn1c(SCc2cn3ccsc3n2)nnc1-c1ccncc1,8,65*,0.4,26,0.9
Cc1[nH]n(-c2ccccc2)c(=O)c1N=Nc1nccs1,58*,7,0.9,9,0.4
CCS(=O)(=O)n1nc(-c2ccccc2)nc1N,nt,nt,nt,6,nt
C=CCSc1nnc(-c2cc(Br)ccc2N)c(=O)[nH]1,72*,32,0.7,12,0.3
Cc1n[nH]c(C)c1Sc1ccccc1N=Cc1cc([N+](=O)[O-])ccc1O,74*,25,0.8,1,0.3
O=C(c1cccc(S(=O)(=O)N2CCCC2)c1)N1CCN(c2ccccc2F)CC1,80*,93*,0.1,1,0.2
O=C(N/N=C/c1cccc([N+](=O)[O-])c1)C1CC(=O)N(c2ccc(F)cc2)C1 (centres undefined),nt,nt,nt,5,nt
N#Cc1ccccc1Cn1cc(/C=C/[N+](=O)[O-])c2ccccc21,nt,nt,nt,1,nt
CCN(CCCNC(=O)CCn1c(=O)[nH]c2ccccc2c1=O)c1cccc(C)c1,24,67*,0.3,5,0.8
Cc1ccc(CNC(=O)c2cccc(OCc3c(C)noc3C)c2)cc1,29,58*,0.4,14,0.7
CC1=C(C(=O)OCC2CCCO2)C(c2ccc(O)cc2)NC(=O)N1 (centres undefined),-8,0,1,23,1.1
Cc1nonc1C(=O)N/N=C/c1cccc(O)c1,nt,nt,nt,26,nt
O=C(NC1CCCC1)C(c1ccncc1)N(CC1CCCO1)C(=O)Cn1nnc(-c2cccs2)n1 (centres undefined),95*,78*,0.2,13,0
O=C(CSc1nnnn1C1CCCCC1)N1CCCC1,-8,-1,1,21,1.1
CSc1cccc(NC(=O)CN(C2CCCCC2)S(C)(=O)=O)c1,71*,59*,0.4,4,0.3
CCOC(=O)c1nc(-c2ccc(OC)c(OC)c2)cnc1C#N,nt,nt,nt,5,nt
CC(C)CC(=O)c1c[nH]c(C(=O)NCCCN2CCOCC2)c1,-9,-17,1.2,3,1.1
O=C(COC(=O)CNC(=O)c1ccccc1)Nc1nc(-c2ccccc2)cs1,nt,nt,nt,3,nt
Cc1nn(C)c(C)c1S(=O)(=O)N(CC(=O)Nc1ccc2c(c1)OCO2)c1ccc(C(C)C)cc1,nt,nt,nt,12,nt
COc1c(N)c2ccccc2[nH]c1=O,2,4,1,26,1
CCOC(=O)c1c(C)[nH]c(C)c1C(=O)Cn1nnc(-c2ccccc2C)n1,nt,nt,nt,31,nt
CC1/C(=N/O)CC(c2ccccc2)NC1c1ccccc1 (centres undefined),51*,70*,0.3,23,0.5
CC(=O)c1cn(CCC(C)C)c(=O)[nH]c1=O,nt,nt,nt,7,nt
CCn1c(SCc2ccc([N+](=O)[O-])cc2)nnc1C(C)NC(=O)c1ccc(C)cc1 (centres undefined),nt,nt,nt,24,nt
COC(=O)c1cccc(Cn2nnc3ccccc3c2=O)c1,26,51*,0.5,4,0.7
SMILES,CYP2C9 inhib,CYP2C19 inh,CYP2C19 activ,Measles CPE,CYP2C9 activ
Cc1ccc(Oc2cnc3ccccc3n2)cc1,-3,5,1,67*,1
CCCN(CCO)Cc1ccc(F)c(Br)c1,17,9,0.9,6,0.8
CCCCC(=O)Nc1ccc(Br)cc1C(=O)O,24,-10,1.1,55*,0.8
O=C(CN1CCOCC1)Nc1ccc(S(=O)(=O)N2CCCCCC2)cc1,1,7,0.9,15,1
O=C(CN1N=C(c2ccc(Cl)cc2)CCC1=O)NCc1cccnc1,nt,nt,nt,17,nt
O=C(CC1SC2=NCCN2C1=O)Nc1ccc(Br)cc1 (centres undefined),nt,nt,nt,8,nt
COc1ccc(Cc2nc(-c3ccc(-n4cccc4)cc3)no2)cc1OC,14,-9,1.1,13,0.9
COc1ccc(NC(=O)Cn2nnc(-c3ccccc3NC(=O)C3CC3)n2)cc1,44,94*,0.1,6,0.6
CC(=O)Nc1cc(NC(C)=O)cc(C(=O)OCC(=O)N2CC(C)OC(C)C2)c1 (centres undefined),6,-10,1.1,7,0.9
CCOC(=O)C1=c2/c(=C/c3ccccc3OC)c(N)c(C#N)n2C(=O)C(c2ccccc2OC)S1 (centres undefined),4,5,1,4,1
O=C(Cn1cc2c(n1)CCCC2)Nc1cc(-c2cccc(Cl)c2)no1,57*,26,0.7,35,0.4
COc1ccc(CN(C(C)=O)c2cccc(C)c2C)cc1,68*,99*,0,7,0.3
CCOC(=O)N1CCN(S(=O)(=O)c2ccc(C)c(C)c2C)CC1,-6,99*,0,10,1.1
O=C(COc1cc(O)c2c(=O)cc(-c3ccccc3)oc2c1)c1ccc(F)cc1,40,8,0.9,17,0.6
COc1ccc(N(C)S(=O)(=O)c2cccc3cccnc23)c(OC)c1,16,60*,0.4,7,0.8
CC(=O)c1ccc(N2CCC(c3cc(-c4ccc(Cl)cc4Cl)n[nH]3)CC2)c([N+](=O)[O-])c1,59*,51*,0.5,8,0.4
CCOC(=O)N1CCN(C(=O)C2CC(c3cc(OC)ccc3OC)=NO2)CC1 (centres undefined),-28,-9,1.1,nt,1.3
CCOC(=O)C(=O)c1cn(C2OCC(OC(C)=O)C(OC(C)=O)C2OC(C)=O)c2ccccc12 (centres undefined),nt,nt,nt,15,nt
Cc1ccc(CCNC(=O)CN2C(=O)COc3ccccc32)cc1,59*,89*,0.1,16,0.4
Cc1ccccc1N(CC(=O)NCc1ccncc1)S(C)(=O)=O,86*,97*,0,10,0.1
Cc1ccc2[nH]cc(C(=O)CN3CCC4(CC3)OCCO4)c2c1,nt,nt,nt,11,nt
Cc1cc(C(=O)N2CCN(c3cccc(Cl)c3)CC2)c(C)o1,60*,42,0.6,6,0.4
COc1ccc(C)cc1NC(=O)C1CCN(S(=O)(=O)c2cccc3cccnc23)CC1,-174,-7,1.1,6,2.7*
CCCc1cc(=O)[nH]c(SCC(=O)Nc2c(C)cccc2C)n1,36,38,0.6,7,0.6

# Compound activity (PubChem BioAssay)
